Laboratory results taken from publication PMC12529666, “Dysregulation of AGO2-miRNA dynamics underlies the AGO2-associated Lessel–Kreienkamp syndrome”.
Numbering of substitutions follows the chain as printed.

B1: ACACTCCA (ssRNA)
RNA 1: GAGUUCUACAGUCCGACGAUCCCAACACACUCCACACCUGGAAUUCUCGGGUGCCAA
RNA 2: UGGAGUGUGACAAUGGUGUUUG
DNA 1: GATCGTCGGACTGTAGAACTC
DNA 2: TTGGCACCCGAGAATTCCA
modifications: constant regions annealed to DNA blockers; guide miR-122 5' phosphate
B2: GTACTTCA (ssRNA)
RNA 1: B1 RNA 1 with A27G, C28U, C32U
RNA 2: UGGAGUGUGACAAUGGUGUUUG
DNA 1: GATCGTCGGACTGTAGAACTC
DNA 2: TTGGCACCCGAGAATTCCA
modifications: constant regions annealed to DNA blockers; guide miR-122 5' phosphate
B3: ACACTCTA (ssRNA)
RNA 1: B1 RNA 1 with C33U
RNA 2: UGGAGUGUGACAAUGGUGUUUG
DNA 1: GATCGTCGGACTGTAGAACTC
DNA 2: TTGGCACCCGAGAATTCCA
modifications: constant regions annealed to DNA blockers; guide miR-122 5' phosphate
B4: ACATCCTA (ssRNA)
RNA 1: B1 RNA 1 with C30U, U31C, C33U
RNA 2: UGGAGUGUGACAAUGGUGUUUG
DNA 1: GATCGTCGGACTGTAGAACTC
DNA 2: TTGGCACCCGAGAATTCCA
modifications: constant regions annealed to DNA blockers; guide miR-122 5' phosphate
B5: ATACTCCG (ssRNA)
RNA 1: B1 RNA 1 with C28U, A34G
RNA 2: UGGAGUGUGACAAUGGUGUUUG
DNA 1: GATCGTCGGACTGTAGAACTC
DNA 2: TTGGCACCCGAGAATTCCA
modifications: constant regions annealed to DNA blockers; guide miR-122 5' phosphate
B6: ATGTCTCA (ssRNA)
RNA 1: B1 RNA 1 with C28U, A29G, C30U, U31C, C32U
RNA 2: UGGAGUGUGACAAUGGUGUUUG
DNA 1: GATCGTCGGACTGTAGAACTC
DNA 2: TTGGCACCCGAGAATTCCA
modifications: constant regions annealed to DNA blockers; guide miR-122 5' phosphate
B7: GTACTCCG (ssRNA)
RNA 1: B1 RNA 1 with A27G, C28U, A34G
RNA 2: UGGAGUGUGACAAUGGUGUUUG
DNA 1: GATCGTCGGACTGTAGAACTC
DNA 2: TTGGCACCCGAGAATTCCA
modifications: constant regions annealed to DNA blockers; guide miR-122 5' phosphate
B8: GTACTCCA (ssRNA)
RNA 1: B1 RNA 1 with A27G, C28U
RNA 2: UGGAGUGUGACAAUGGUGUUUG
DNA 1: GATCGTCGGACTGTAGAACTC
DNA 2: TTGGCACCCGAGAATTCCA
modifications: constant regions annealed to DNA blockers; guide miR-122 5' phosphate
B9: ACATTCCA (ssRNA)
RNA 1: B1 RNA 1 with C30U
RNA 2: UGGAGUGUGACAAUGGUGUUUG
DNA 1: GATCGTCGGACTGTAGAACTC
DNA 2: TTGGCACCCGAGAATTCCA
modifications: constant regions annealed to DNA blockers; guide miR-122 5' phosphate
B10: GCACTCCA (ssRNA)
RNA 1: B1 RNA 1 with A27G
RNA 2: UGGAGUGUGACAAUGGUGUUUG
DNA 1: GATCGTCGGACTGTAGAACTC
DNA 2: TTGGCACCCGAGAATTCCA
modifications: constant regions annealed to DNA blockers; guide miR-122 5' phosphate
B11: ACGCTTCA (ssRNA)
RNA 1: B1 RNA 1 with A29G, C32U
RNA 2: UGGAGUGUGACAAUGGUGUUUG
DNA 1: GATCGTCGGACTGTAGAACTC
DNA 2: TTGGCACCCGAGAATTCCA
modifications: constant regions annealed to DNA blockers; guide miR-122 5' phosphate
B12: ACACCCCA (ssRNA)
RNA 1: B1 RNA 1 with U31C
RNA 2: UGGAGUGUGACAAUGGUGUUUG
DNA 1: GATCGTCGGACTGTAGAACTC
DNA 2: TTGGCACCCGAGAATTCCA
modifications: constant regions annealed to DNA blockers; guide miR-122 5' phosphate
B13: ACACTCCG (ssRNA)
RNA 1: B1 RNA 1 with A34G
RNA 2: UGGAGUGUGACAAUGGUGUUUG
DNA 1: GATCGTCGGACTGTAGAACTC
DNA 2: TTGGCACCCGAGAATTCCA
modifications: constant regions annealed to DNA blockers; guide miR-122 5' phosphate
B14: ACACTTTA (ssRNA)
RNA 1: B1 RNA 1 with C32U, C33U
RNA 2: UGGAGUGUGACAAUGGUGUUUG
DNA 1: GATCGTCGGACTGTAGAACTC
DNA 2: TTGGCACCCGAGAATTCCA
modifications: constant regions annealed to DNA blockers; guide miR-122 5' phosphate
B15: ACACCTCA (ssRNA)
RNA 1: B1 RNA 1 with U31C, C32U
RNA 2: UGGAGUGUGACAAUGGUGUUUG
DNA 1: GATCGTCGGACTGTAGAACTC
DNA 2: TTGGCACCCGAGAATTCCA
modifications: constant regions annealed to DNA blockers; guide miR-122 5' phosphate
B16: GCATCTCA (ssRNA)
RNA 1: B1 RNA 1 with A27G, C30U, U31C, C32U
RNA 2: UGGAGUGUGACAAUGGUGUUUG
DNA 1: GATCGTCGGACTGTAGAACTC
DNA 2: TTGGCACCCGAGAATTCCA
modifications: constant regions annealed to DNA blockers; guide miR-122 5' phosphate
B17: GCGTCCTA (ssRNA)
RNA 1: B1 RNA 1 with A27G, A29G, C30U, U31C, C33U
RNA 2: UGGAGUGUGACAAUGGUGUUUG
DNA 1: GATCGTCGGACTGTAGAACTC
DNA 2: TTGGCACCCGAGAATTCCA
modifications: constant regions annealed to DNA blockers; guide miR-122 5' phosphate
B18: ATGCTCCA (ssRNA)
RNA 1: B1 RNA 1 with C28U, A29G
RNA 2: UGGAGUGUGACAAUGGUGUUUG
DNA 1: GATCGTCGGACTGTAGAACTC
DNA 2: TTGGCACCCGAGAATTCCA
modifications: constant regions annealed to DNA blockers; guide miR-122 5' phosphate
B19: ACATCTCA (ssRNA)
RNA 1: B1 RNA 1 with C30U, U31C, C32U
RNA 2: UGGAGUGUGACAAUGGUGUUUG
DNA 1: GATCGTCGGACTGTAGAACTC
DNA 2: TTGGCACCCGAGAATTCCA
modifications: constant regions annealed to DNA blockers; guide miR-122 5' phosphate

target: AGO2 WT (phosphosite mutant background) (Homo sapiens, UniProt Q9UKV8 1-859, S387D;S824A;S828D;S831D;S834A); test: RNA Bind-n-Seq (nitrocellulose filter binding and sequencing); miR-122 guide loaded in AGO2; 60 min incubation; 30 mM Tris pH 8.0, 100 mM potassium acetate, 2 mM magnesium acetate, 0.5 mM TCEP, 0.005% NP-40, 0.01 mg/ml yeast tRNA; 3 nM AGO2-miR-122, 100 nM RNA library; 60; high values mean tight binding; conditions: protein: recombinant; tags: His6 (N-terminal, pFastBac HTA)
Sequence (Q9UKV8 whole entry S387D/S824A/S828D/S831D/S834A): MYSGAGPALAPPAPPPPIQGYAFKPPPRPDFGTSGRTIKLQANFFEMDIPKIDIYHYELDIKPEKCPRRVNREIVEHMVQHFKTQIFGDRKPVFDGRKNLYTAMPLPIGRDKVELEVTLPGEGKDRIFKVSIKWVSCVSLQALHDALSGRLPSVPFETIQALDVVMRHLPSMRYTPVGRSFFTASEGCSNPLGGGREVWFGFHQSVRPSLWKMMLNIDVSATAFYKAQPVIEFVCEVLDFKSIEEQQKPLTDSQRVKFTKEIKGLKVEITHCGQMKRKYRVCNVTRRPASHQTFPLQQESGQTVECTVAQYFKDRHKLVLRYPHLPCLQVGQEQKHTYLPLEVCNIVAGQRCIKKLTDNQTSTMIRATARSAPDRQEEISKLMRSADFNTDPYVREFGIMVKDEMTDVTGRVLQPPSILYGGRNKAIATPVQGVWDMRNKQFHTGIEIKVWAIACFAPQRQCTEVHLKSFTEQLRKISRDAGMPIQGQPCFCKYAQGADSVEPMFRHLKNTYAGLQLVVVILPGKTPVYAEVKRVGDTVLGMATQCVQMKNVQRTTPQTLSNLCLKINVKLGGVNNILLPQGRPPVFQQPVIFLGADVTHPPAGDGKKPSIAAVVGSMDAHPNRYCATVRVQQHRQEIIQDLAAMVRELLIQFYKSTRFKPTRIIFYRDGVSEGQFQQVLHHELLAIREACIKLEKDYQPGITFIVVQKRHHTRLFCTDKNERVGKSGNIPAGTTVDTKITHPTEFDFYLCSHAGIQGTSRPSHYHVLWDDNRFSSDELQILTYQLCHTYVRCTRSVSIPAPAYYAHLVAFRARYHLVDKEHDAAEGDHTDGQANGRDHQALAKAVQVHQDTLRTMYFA
In short: (§1)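 His-tagged AGO2 was expressed in Sf9 insect cells by baculovirus, loaded with a synthetic guide RNA, and purified by Ni-NTA and a biotinylated capture oligo. Bound RNA was extracted, reverse-transcribed, barcode-amplified and Illumina-sequenced. Fold enrichment is each sequence's read fraction divided by its input-library read fraction.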

Row | Binder | binding signal
1 | B1 | 229 fold enrichment over input
2 | B2 | 0.125 fold enrichment over input
3 | B3 | 0.587 fold enrichment over input
4 | B4 | 0.139 fold enrichment over input
5 | B5 | 0.401 fold enrichment over input
6 | B6 | 0.232 fold enrichment over input
7 | B7 | 0.327 fold enrichment over input
8 | B8 | 0.714 fold enrichment over input
9 | B9 | 0.267 fold enrichment over input
10 | B10 | 117 fold enrichment over input
11 | B11 | 0.133 fold enrichment over input
12 | B12 | 0.238 fold enrichment over input
13 | B13 | 154 fold enrichment over input
14 | B14 | 0.133 fold enrichment over input
15 | B15 | 0.251 fold enrichment over input
16 | B16 | 0.126 fold enrichment over input
17 | B17 | 0.123 fold enrichment over input
18 | B18 | 0.416 fold enrichment over input
19 | B19 | 0.206 fold enrichment over input

target: AGO2 L192P (Homo sapiens, UniProt Q9UKV8 1-859, L192P;S387D;S824A;S828D;S831D;S834A); test: as above; conditions: protein: recombinant; tags: His6 (N-terminal, pFastBac HTA)
Sequence (Q9UKV8 whole entry L192P/S387D/S824A/S828D/S831D/S834A): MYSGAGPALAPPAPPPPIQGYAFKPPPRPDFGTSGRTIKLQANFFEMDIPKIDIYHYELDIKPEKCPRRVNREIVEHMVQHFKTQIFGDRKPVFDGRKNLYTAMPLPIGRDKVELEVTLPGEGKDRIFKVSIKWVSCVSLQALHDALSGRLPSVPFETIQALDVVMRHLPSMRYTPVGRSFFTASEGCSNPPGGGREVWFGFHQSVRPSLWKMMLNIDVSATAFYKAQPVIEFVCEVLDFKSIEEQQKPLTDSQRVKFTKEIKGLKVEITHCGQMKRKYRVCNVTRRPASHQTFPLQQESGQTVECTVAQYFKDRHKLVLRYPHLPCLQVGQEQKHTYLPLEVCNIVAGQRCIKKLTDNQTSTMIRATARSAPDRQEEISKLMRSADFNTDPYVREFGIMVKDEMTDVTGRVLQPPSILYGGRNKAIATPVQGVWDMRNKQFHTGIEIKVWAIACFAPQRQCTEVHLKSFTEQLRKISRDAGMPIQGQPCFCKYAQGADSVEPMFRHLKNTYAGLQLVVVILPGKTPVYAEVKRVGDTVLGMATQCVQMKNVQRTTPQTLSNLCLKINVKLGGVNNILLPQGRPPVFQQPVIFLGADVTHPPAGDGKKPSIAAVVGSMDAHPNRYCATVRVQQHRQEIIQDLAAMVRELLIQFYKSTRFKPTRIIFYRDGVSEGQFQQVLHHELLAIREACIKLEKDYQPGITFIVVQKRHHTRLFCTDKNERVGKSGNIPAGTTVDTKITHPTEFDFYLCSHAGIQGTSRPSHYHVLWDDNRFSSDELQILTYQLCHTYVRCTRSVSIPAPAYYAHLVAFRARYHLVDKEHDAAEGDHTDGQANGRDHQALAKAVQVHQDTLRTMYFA
In short: as §1

Row | Binder | binding signal
20 | B1 | 102 fold enrichment over input
21 | B2 | 0.53 fold enrichment over input
22 | B3 | 0.74 fold enrichment over input
23 | B4 | 0.451 fold enrichment over input
24 | B5 | 1.86 fold enrichment over input
25 | B6 | 0.674 fold enrichment over input
26 | B7 | 0.802 fold enrichment over input
27 | B8 | 1.62 fold enrichment over input
28 | B9 | 1.03 fold enrichment over input
29 | B10 | 45.2 fold enrichment over input
30 | B11 | 0.605 fold enrichment over input
31 | B12 | 0.861 fold enrichment over input
32 | B13 | 99.5 fold enrichment over input
33 | B14 | 0.539 fold enrichment over input
34 | B15 | 1.13 fold enrichment over input
35 | B16 | 0.567 fold enrichment over input
36 | B17 | 0.489 fold enrichment over input
37 | B18 | 3.01 fold enrichment over input
38 | B19 | 0.924 fold enrichment over input

target: AGO2 A367P (Homo sapiens, UniProt Q9UKV8 1-859, A367P;S387D;S824A;S828D;S831D;S834A); test: as above; conditions: protein: recombinant; tags: His6 (N-terminal, pFastBac HTA)
Sequence (Q9UKV8 whole entry A367P/S387D/S824A/S828D/S831D/S834A): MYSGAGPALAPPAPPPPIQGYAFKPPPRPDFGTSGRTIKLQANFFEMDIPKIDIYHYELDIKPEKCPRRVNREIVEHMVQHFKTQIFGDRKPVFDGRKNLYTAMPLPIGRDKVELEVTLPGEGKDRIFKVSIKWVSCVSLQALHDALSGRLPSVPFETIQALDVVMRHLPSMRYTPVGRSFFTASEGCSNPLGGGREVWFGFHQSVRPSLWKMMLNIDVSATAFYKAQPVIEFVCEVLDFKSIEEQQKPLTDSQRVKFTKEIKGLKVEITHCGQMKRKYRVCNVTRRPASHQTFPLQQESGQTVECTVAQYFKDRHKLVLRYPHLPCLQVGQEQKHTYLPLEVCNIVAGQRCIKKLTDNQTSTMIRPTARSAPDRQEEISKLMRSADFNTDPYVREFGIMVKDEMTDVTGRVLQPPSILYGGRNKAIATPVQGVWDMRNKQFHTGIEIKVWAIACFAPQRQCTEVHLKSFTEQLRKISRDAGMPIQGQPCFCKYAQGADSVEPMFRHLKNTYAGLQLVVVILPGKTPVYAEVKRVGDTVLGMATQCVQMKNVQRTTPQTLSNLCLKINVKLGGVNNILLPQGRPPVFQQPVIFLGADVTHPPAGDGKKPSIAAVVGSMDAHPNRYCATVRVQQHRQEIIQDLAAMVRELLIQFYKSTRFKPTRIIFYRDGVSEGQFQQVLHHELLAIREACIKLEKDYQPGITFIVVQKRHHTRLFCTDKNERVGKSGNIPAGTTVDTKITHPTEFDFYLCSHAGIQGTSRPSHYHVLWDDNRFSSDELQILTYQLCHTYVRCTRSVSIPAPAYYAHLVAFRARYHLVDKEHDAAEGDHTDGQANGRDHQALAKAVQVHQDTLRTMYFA
In short: as §1

Row | Binder | binding signal
39 | B1 | 155 fold enrichment over input
40 | B2 | 0.347 fold enrichment over input
41 | B3 | 0.661 fold enrichment over input
42 | B4 | 0.212 fold enrichment over input
43 | B5 | 2.89 fold enrichment over input
44 | B6 | 0.501 fold enrichment over input
45 | B7 | 2.33 fold enrichment over input
46 | B8 | 3.12 fold enrichment over input
47 | B9 | 0.711 fold enrichment over input
48 | B10 | 66.8 fold enrichment over input
49 | B11 | 0.327 fold enrichment over input
50 | B12 | 0.466 fold enrichment over input
51 | B13 | 140 fold enrichment over input
52 | B14 | 0.229 fold enrichment over input
53 | B15 | 0.835 fold enrichment over input
54 | B16 | 0.316 fold enrichment over input
55 | B17 | 0.195 fold enrichment over input
56 | B18 | 2.6 fold enrichment over input
57 | B19 | 0.613 fold enrichment over input

target: AGO2 T357M (Homo sapiens, UniProt Q9UKV8 1-859, T357M;S387D;S824A;S828D;S831D;S834A); test: as above; conditions: protein: recombinant; tags: His6 (N-terminal, pFastBac HTA)
Sequence (Q9UKV8 whole entry T357M/S387D/S824A/S828D/S831D/S834A): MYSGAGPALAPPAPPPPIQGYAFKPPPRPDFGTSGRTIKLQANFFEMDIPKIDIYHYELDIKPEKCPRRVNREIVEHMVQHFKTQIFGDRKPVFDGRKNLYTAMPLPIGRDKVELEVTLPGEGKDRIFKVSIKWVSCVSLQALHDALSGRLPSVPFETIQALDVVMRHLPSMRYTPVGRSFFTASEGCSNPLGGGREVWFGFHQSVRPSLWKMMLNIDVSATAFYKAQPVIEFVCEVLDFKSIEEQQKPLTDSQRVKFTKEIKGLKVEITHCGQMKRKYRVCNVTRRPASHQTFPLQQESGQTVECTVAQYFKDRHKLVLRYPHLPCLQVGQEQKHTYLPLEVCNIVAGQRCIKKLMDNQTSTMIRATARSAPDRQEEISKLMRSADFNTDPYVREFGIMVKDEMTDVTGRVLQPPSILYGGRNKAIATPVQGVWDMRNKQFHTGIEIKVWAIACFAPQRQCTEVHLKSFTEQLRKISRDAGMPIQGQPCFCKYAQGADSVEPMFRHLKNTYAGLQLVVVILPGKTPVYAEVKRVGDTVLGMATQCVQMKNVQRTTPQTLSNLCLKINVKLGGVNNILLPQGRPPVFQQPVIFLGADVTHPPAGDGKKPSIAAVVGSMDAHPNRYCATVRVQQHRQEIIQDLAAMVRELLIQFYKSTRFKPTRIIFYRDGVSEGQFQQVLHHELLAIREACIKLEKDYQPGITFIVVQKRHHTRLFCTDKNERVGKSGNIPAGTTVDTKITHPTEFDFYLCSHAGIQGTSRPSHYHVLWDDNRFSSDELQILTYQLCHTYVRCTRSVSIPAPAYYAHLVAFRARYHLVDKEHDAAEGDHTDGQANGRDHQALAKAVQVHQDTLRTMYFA
In short: as §1

Row | Binder | binding signal
58 | B1 | 154 fold enrichment over input
59 | B2 | 0.645 fold enrichment over input
60 | B3 | 0.72 fold enrichment over input
61 | B4 | 0.632 fold enrichment over input
62 | B5 | 0.632 fold enrichment over input
63 | B6 | 0.678 fold enrichment over input
64 | B7 | 0.519 fold enrichment over input
65 | B8 | 0.965 fold enrichment over input
66 | B9 | 0.738 fold enrichment over input
67 | B10 | 44 fold enrichment over input
68 | B11 | 0.624 fold enrichment over input
69 | B12 | 0.678 fold enrichment over input
70 | B13 | 108 fold enrichment over input
71 | B14 | 0.707 fold enrichment over input
72 | B15 | 0.737 fold enrichment over input
73 | B16 | 0.605 fold enrichment over input
74 | B17 | 0.72 fold enrichment over input
75 | B18 | 0.765 fold enrichment over input
76 | B19 | 0.57 fold enrichment over input

target: AGO2 F182del (Homo sapiens, UniProt Q9UKV8 1-859, S387D;S824A;S828D;S831D;S834A;del182-182); test: as above; conditions: protein: recombinant; tags: His6 (N-terminal, pFastBac HTA)
Sequence (Q9UKV8 other isoform, or with tags, fused parts or gaps S387D;S824A;S828D;S831D;S834A;del182-182): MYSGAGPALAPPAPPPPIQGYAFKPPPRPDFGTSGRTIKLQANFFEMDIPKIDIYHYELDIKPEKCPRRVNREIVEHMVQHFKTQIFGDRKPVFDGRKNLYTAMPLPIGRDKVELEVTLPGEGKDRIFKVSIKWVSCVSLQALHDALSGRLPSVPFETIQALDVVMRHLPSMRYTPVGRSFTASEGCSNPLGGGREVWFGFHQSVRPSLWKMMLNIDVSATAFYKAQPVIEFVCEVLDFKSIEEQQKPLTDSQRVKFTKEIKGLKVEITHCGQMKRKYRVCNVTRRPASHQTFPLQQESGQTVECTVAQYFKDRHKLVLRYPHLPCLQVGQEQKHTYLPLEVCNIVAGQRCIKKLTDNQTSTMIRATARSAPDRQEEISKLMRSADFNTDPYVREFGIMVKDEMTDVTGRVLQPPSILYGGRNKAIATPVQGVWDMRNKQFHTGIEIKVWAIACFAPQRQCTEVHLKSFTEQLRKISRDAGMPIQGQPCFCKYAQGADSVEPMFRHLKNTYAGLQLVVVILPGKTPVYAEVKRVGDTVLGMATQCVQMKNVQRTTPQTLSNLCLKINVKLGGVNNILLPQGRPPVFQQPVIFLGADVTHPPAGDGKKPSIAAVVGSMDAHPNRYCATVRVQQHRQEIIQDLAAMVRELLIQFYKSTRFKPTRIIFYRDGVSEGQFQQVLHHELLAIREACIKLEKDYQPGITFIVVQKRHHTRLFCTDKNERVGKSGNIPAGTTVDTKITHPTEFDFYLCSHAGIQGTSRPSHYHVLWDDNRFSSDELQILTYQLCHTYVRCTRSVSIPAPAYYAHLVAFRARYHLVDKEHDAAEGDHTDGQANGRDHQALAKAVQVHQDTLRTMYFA
In short: as §1

Row | Binder | binding signal
77 | B1 | 116 fold enrichment over input
78 | B2 | 0.936 fold enrichment over input
79 | B3 | 1.96 fold enrichment over input
80 | B4 | 0.299 fold enrichment over input
81 | B5 | 3.65 fold enrichment over input
82 | B6 | 1.79 fold enrichment over input
83 | B7 | 2.42 fold enrichment over input
84 | B8 | 4.41 fold enrichment over input
85 | B9 | 2.93 fold enrichment over input
86 | B10 | 91.6 fold enrichment over input
87 | B11 | 0.944 fold enrichment over input
88 | B12 | 2.15 fold enrichment over input
89 | B13 | 91 fold enrichment over input
90 | B14 | 0.311 fold enrichment over input
91 | B15 | 4.6 fold enrichment over input
92 | B16 | 0.86 fold enrichment over input
93 | B18 | 2.78 fold enrichment over input
94 | B19 | 2.74 fold enrichment over input
